# Source: PMC4336329 (PLoS ONE, 2015)
# The campaign covered roughly 310,000 compounds. About 14,000 (4.5%) showed an effect of 50% or more. The effect is printed as a negative number. What follows is part of a selection rich in strong results, with near analogues and random picks from the rest.
# Biological target: human ether-à-go-go-related gene (hERG) potassium channel (human, UniProt Q12809)
# Test: primary screen, population patch clamp on CHO cells stably expressing hERG; higher = less effect of the substance
# 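Further: peak tail current of the secondary pulse compared with the same well before compound.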
# Sequence of human ether-à-go-go-related gene (hERG) potassium channel (Q12809 whole entry, looked up): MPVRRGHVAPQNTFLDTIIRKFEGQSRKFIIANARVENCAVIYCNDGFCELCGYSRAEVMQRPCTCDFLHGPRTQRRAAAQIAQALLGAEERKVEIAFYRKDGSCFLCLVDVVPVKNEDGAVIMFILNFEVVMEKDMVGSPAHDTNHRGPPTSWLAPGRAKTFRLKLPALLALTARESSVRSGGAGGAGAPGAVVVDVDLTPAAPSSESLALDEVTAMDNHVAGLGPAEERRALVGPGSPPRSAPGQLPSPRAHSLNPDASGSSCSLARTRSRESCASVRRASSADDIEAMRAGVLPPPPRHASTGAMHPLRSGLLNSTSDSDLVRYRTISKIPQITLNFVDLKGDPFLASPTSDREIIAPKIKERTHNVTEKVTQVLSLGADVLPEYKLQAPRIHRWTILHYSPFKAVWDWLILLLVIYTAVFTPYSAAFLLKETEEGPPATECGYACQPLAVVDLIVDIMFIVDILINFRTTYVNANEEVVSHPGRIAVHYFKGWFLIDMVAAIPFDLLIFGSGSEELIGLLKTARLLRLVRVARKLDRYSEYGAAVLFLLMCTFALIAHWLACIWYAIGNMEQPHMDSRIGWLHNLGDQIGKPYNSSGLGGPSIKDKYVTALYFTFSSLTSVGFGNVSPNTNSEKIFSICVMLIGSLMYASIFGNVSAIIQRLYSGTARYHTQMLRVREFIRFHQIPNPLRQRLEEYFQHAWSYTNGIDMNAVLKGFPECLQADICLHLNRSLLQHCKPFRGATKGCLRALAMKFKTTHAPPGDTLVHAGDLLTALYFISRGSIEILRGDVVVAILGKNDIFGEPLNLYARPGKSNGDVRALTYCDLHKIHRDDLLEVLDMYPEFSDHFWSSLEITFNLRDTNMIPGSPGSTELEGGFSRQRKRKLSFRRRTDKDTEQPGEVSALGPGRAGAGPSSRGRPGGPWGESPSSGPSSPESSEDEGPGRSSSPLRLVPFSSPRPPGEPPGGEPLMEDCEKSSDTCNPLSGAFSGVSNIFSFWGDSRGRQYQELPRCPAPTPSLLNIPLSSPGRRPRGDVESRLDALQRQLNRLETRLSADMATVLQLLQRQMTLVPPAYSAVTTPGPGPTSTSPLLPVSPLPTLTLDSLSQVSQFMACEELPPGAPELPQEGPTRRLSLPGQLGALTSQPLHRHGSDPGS
row,SMILES,"hERG current change (%, negative = inhibition) at 10uM [%]"
1,COc1ccc(-n2c(-c3ccc(Br)cc3)n[nH]c2=S)cc1,13.3
2,O=C(NC12CC3CC(CC(C3)C1)C2)c1ccccc1,6.99
3,CCn1c(C)[n+](CCOCC[n+]2c(C)n(CC)c3cc(Cl)c(Cl)cc32)c2cc(Cl)c(Cl)cc21.[I-],6.82
4,O=C(c1ccc(N2CCOCC2)c([N+](=O)[O-])c1)N1CCN(Cc2ccccc2)CC1,-66.9
5,CN(C)Cc1c(O)ccc2occ(C(O)c3ccccc3)c12 (stereo not shown),-2.08
6,Br.Cc1ccccc1OCC(=O)NN1Cc2ccccc2C1=N,-0.416
7,O=C(Cc1csc(-c2ccccc2)n1)NCc1ccco1,-1.66
8,COc1ccccc1N1CCN(CC(=O)NCc2ccc(Cl)cc2)CC1,-0.607
9,CC(=O)Oc1ccc2c(=O)oc(-c3ccc([N+](=O)[O-])cc3)nc2c1,1.56
10,COc1ccc(Cc2noc(CN3CCCN(C4Cc5ccccc5C4)CC3)n2)cc1OC,-67
11,O=C(Nc1ccc(S(=O)(=O)Nc2ncccn2)cc1)c1cncc(Br)c1,10.6
12,Cn1c(Sc2ccc([N+](=O)[O-])cc2C(F)(F)F)nnc1-c1ccccc1,-55
13,O=C1OC(/C=C/c2ccc(Cl)cc2)=NC/1=C/c1ccco1,2.78
14,COc1ccccc1C(=O)Nc1ccnn1C1CCN(Cc2cnc(N(C)C)s2)CC1,-65
15,CN(Cc1ccccc1NCC(=O)Nc1ccccc1C#N)C1CCCCC1,-33
16,CCN(CC)CCN(C(=O)c1ccccc1OC)c1nc2ccc(F)cc2s1.Cl,-68.3
17,Clc1ccc(Cn2ncc3c(NCc4ccccc4)ncnc32)cc1,-1.94
18,O=C(COc1ccccc1)Nc1ccc2oc(=O)ccc2c1,4.76
19,CC(=O)c1sc(NC(=O)CSCc2c(C)noc2C)nc1-c1ccccc1,-27.4
20,CCOc1ccccc1-c1nnc(SCC(=O)NC2(C#N)CCCC2)o1,-19.2
21,CCSc1ccccc1C(=O)NCCCn1ccnc1,10.2
22,COc1ccc(C(=O)NC(=S)Nc2cccc3nc(C)ccc23)cc1OC,8.45

row,SMILES,"hERG current change (%, negative = inhibition) at 10uM [%]"
1,N/C(=N\OC(=O)c1ccccc1Br)c1ccc([N+](=O)[O-])cc1,-14.4
2,CC(NC(=O)C1CCC(CNC(=O)[C@@H]2Cc3ccccc3CN2)CC1)c1ccccc1 (stereo partly shown),-4.23
3,Cc1cc(C)nc(-n2nc(C)c(Sc3ccc(F)cc3)c2N)n1,-61.7
4,COc1ccc(-c2nnc(OC)c3ccccc23)cc1,-7.99
5,[O-]/[N+](=C\c1ccccc1)c1ccc(Br)cc1,-0.595
6,COC(=O)c1cc2c(N)c(C(=O)c3ccc(Cl)cc3)sc2nc1C(OC)OC,-69.6
7,CCOc1ccc(OCCC(=O)OC(C)C(=O)Nc2ccc(C(C)=O)cc2)cc1 (stereo not shown),8.72
8,CCS(=O)(=O)N1N=C(c2cccc(NS(C)(=O)=O)c2)CC1c1ccc(C)cc1 (stereo not shown),-73.9
9,CCNC(=O)COC(=O)c1[nH]c(C)c(C(=O)OC)c1C,8.24
10,CCOc1cc2[nH]c(=S)n(CCCC(=O)NCc3ccco3)c(=O)c2cc1OCC,-7.08
11,COc1cc(C2C(=O)N(C3CCCC3)CC(=O)N2Cc2ccco2)ccc1OC(C)C (stereo not shown),-27.6
12,CC(=O)c1c(C)[nH]c(C(=O)OCn2nnc3ccccc3c2=O)c1C,9.87
13,COc1ccccc1C1CC(c2ccccc2)=NN1C(=O)c1ccccc1 (stereo not shown),11.9
14,Cc1cc2nc3n(c2cc1C)CC1CC(C(=O)NCCc2cccs2)N(C)C31 (stereo not shown),-38.5
15,Cc1ccc2[nH]cc(CCNS(=O)(=O)c3ccc(F)cc3)c2c1,-4.39
16,COc1ccc(/C=C/C(=O)N/C(=C\c2ccco2)C(=O)NCCc2nc3ccccc3[nH]2)cc1,-72.7
17,CCN1CCN(C(c2ccccc2)c2sc3nc(C)nn3c2O)CC1 (stereo not shown),-9.32
18,CC1C(=O)N2CCCc3cc(S(=O)(=O)N4CCN(c5ccccc5F)CC4)cc1c32 (stereo not shown),-8.8
19,O=C(NCC(=O)N(c1ccc(Cl)cc1)C(C(=O)NC1CCCC1)c1ccncc1)c1ccco1 (stereo not shown),-5.29
20,CCOC(=O)c1sc(=S)n(C)c1NC(=O)c1ccc(C(C)(C)C)cc1,11.8
21,CN(C)C(CNC(=O)c1ccc(Cl)c(S(=O)(=O)N2CCCCCC2)c1)c1ccccc1 (stereo not shown),-67.5
22,Cc1ccc(-n2nc3c(=O)n(CC(=O)NCCc4ccc(Cl)cc4)nc(C)c3c2C)cc1,-10.2

row,SMILES,"hERG current change (%, negative = inhibition) at 10uM [%]"
1,Cc1ccccc1C(=O)N=c1sccn1C,24.7
2,Cc1sc2c(c1C)C(c1ccc(C(C)(C)C)cc1)=NCC(=O)N2CC(=O)Nc1nccs1,-17.9
3,CCC/C=C(\CCC)C(NS(=O)(=O)c1ccc(C(F)(F)F)cc1)c1ccccc1 (stereo not shown),15.5
4,Cc1ccc(NC(=S)N2CCC(N(C)CC3CCCO3)CC2)cc1 (stereo not shown),-4.57
5,CCCNC(=O)c1cc2cc([N+](=O)[O-])ccc2s1,-9.82
6,Brc1ccc(CSc2nnc3ccccn23)cc1,-18.7
7,COc1ccc(CN2CCN(CCC(C)C)C(CCO)C2)cc1Cn1cncn1 (stereo not shown),1.78
8,CCCn1c2ccccc2c2cnn(CC(=O)N3CCN(C4CCCCC4)CC3)c(=O)c21,-72.6
9,Cc1ccc(-n2ncc3c2CC(C)(C)CC3NC(=O)CCc2ccc(=O)[nH]n2)cc1 (stereo not shown),-11.2
10,CCC(C)N1C(=O)CCC1C(=O)N1CCN(c2ccc(F)cc2)CC1 (stereo not shown),-28.3
11,CC1CC(C)CN(C(=O)CCC(=O)Nc2nnc(C(C)C)s2)C1 (stereo not shown),12.6
12,Cc1ccc(S(=O)(=O)Nc2cccc(C(=O)NC3CCN(Cc4ccccc4)CC3)c2)cc1F,-80.6
13,CC(=O)NCCC(=O)Nc1cc(S(=O)(=O)N2CCOCC2)ccc1Oc1ccccc1,-8.45
14,Cc1c(NC(=O)CN2C(=O)c3ccc([N+](=O)[O-])cc3C2=O)c(=O)n(-c2ccccc2)n1C,8.89
15,COc1ccc(-c2sc(Nc3ccccc3)n[n+]2-c2ccc(F)cc2)c(OC)c1OC.[Cl-],-72.2
16,O=C(c1ccc2nc(N3CCOCC3)sc2c1)N1CCCC1,-10.8
17,NC(=O)COc1ccc(C23CC4CC(CC(C4)C2)C3)cc1,7.2
18,Cc1ccc2nc(Cl)c(CN(C(=O)c3cnccn3)C3CCCCC3)cc2c1,-24.7
19,Fc1ccccc1OCCCCCCN1CCCC1,-38.2
20,COc1cccc(NC(=S)N2CCN(C/C=C/c3ccccc3)CC2)c1,-44.7
21,O=C(/C=C/c1ccc(F)cc1)NC(=S)N1CCCCC1c1cccnc1 (stereo not shown),-68.1
22,COc1ccc(-c2cc(C(=O)N3CCN(c4ncccn4)CC3)c3ccccc3n2)cc1,-33.4

row,SMILES,"hERG current change (%, negative = inhibition) at 10uM [%]"
1,O=C(C1CCN(c2nc(-c3ccccc3)nc3c2CCC3)CC1)N1CCC(O)CC1,-33.4
2,COc1cccc(C(=O)C2=NN(C(C)=O)CC2c2ccco2)c1 (stereo not shown),-15.8
3,Cc1ccc2nc(N(CCCN(C)C)C(=O)c3sc4ccccc4c3Cl)sc2c1.Cl,-29.9
4,Cl.OCCNc1nc2ccccc2n1CCN1CCCCC1,-30.4
5,O=C(CCN=C1NS(=O)(=O)c2ccccc21)OCC(=O)c1ccc(F)c(F)c1,11
6,CC(C)NC(=O)c1sc2c(c1C(=O)Nc1cccnc1)CCCC2,-69.7
7,Cc1ccccc1C(=O)Nc1ccccc1N1CCCCC1,8.11
8,C=C[C@@H]1c2cc(C)ccc2N(S(=O)(=O)c2ccc(C)cc2)[C@H](c2ccccc2C(F)(F)F)C1(C#N)C#N,7.01
9,CCCSc1nnc(-c2cccc(S(=O)(=O)N(C)C)c2)n1-c1cc(OC)ccc1OC,-68.2
10,COc1cc(C(=O)Nc2ccc(-c3nnc(-c4ccco4)o3)cc2)cc(OC)c1OC,-3.23
11,O=C(C1=C[C@H](c2ccc3c(c2)OCO3)C[C@H](OCCCCO)O1)N1CCN(Cc2ccccc2)CC1,-62.8
12,Cc1cc(C)c2sc(N(CCN(C)C)C(=O)c3c(F)cccc3F)nc2c1.Cl,-2.23
13,COc1ccc(C2CC(=O)C(C=NCCN3CCN(C(C)=O)CC3)=C(O)C2)cc1 (stereo not shown),-1.68
14,CCN(Cc1ccccc1)C(=O)c1c(-c2ccccc2Cl)noc1C,-9.34
15,Oc1ccc(-c2csc(NCc3ccco3)n2)cc1,-10.2
16,CC(NC(=O)C(=O)NCCN1CCN(C(=O)c2ccc([N+](=O)[O-])cc2)CC1)c1ccccc1 (stereo not shown),-75.1
17,COc1ccc2nc(NC(=O)Cn3cnc4ccccc4c3=O)sc2c1,-4.49
18,Cc1ccccc1-n1c(-c2csc(C)c2C)n[nH]c1=S,17.6
19,CCOc1ccc2[nH]c(C)c(CN3CCCCC3)c(=O)c2c1,-13.1
